Reference: PubChem BioAssay AID1159580 (chemical genetic matrix, 2015)
Values joined by “and” are separate entries in the source; they are usually repeats but may differ in a detail not shown here. Equal entries are not always repeated. In all, about 5,500 compounds went through this assay and about 2,000 (36%) were called active. Roughly 18% stayed inconclusive and do not appear here. Rule as the data show it: active = normalized growth mostly below about 0.91 (no sharp cut-off); inconclusive = no clear call, values can overlap the other calls; inactive = mostly above about 0.92. This is one part of the list.

Test: chemical genetic growth profiling, strain panel (AID 1159580);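 also: tested at 20 µM; growth read once vehicle control cultures reached saturation at 30 °C; 1 = growth at the plate median or of vehicle wells; lower values mean less growth of the strain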
Conditions: S. cerevisiae deletion strains, growth OD

Measured: normalized growth

CC(=O)OCC(=O)[C@@]1(O)CCC2C3CCC4=CC(=O)C=CC4(C)C3[C@@H](O)C[C@@]21C (stereo partly drawn)
inactive: locus YAL021C, strain ccr4, active compounds read low 1 | locus YAL026C, strain drs2, active compounds read low 1 | locus YAL030W, strain snc1, active compounds read low 0.997 | locus YBL061C, strain skt5, active compounds read low 0.996 | locus YBR009C, strain hhf1, active compounds read low 1.01 | locus YBR021W, strain FUR4, active compounds read low 1.02 | locus YBR023C, strain chs3, active compounds read low 0.994 | locus YBR171W, strain sec66, active compounds read low 0.973 | locus YBR229C, strain ROT2, active compounds read low 1.01 | locus YBR231C, strain swc5, active compounds read low 0.978 | locus YBR279W, strain paf1, active compounds read low 0.993 | locus YCL011C, strain gbp2, active compounds read low 0.996 | locus YCL016C, strain dcc1, active compounds read low 1.01 | locus YCL029C, strain bik1, active compounds read low 1.02 | locus YCL061C, strain MRC1, active compounds read low 0.997 | locus YCL069W, strain vba3, active compounds read low 1 | locus YCR088W, strain abp1, active compounds read low 0.998 | locus YDL005C, strain med2, active compounds read low 0.992 | locus YDL035C, strain GPR1, active compounds read low 1.02 | locus YDL040C, strain nat1, active compounds read low 1 | locus YDL074C, strain BRE1, active compounds read low 1.02 | locus YDL101C, strain DUN1, active compounds read low 1 | locus YDL134C, strain PPH21, active compounds read low 1.01 | locus YDL185W, strain tfp1, active compounds read low 1.02 | locus YDL192W, strain arf1, active compounds read low 1.02 | locus YDR001C, strain nth1, active compounds read low 1 | locus YDR069C, strain doa4, active compounds read low 0.99 | locus YDR101C, strain arx1, active compounds read low 1.02 | locus YDR137W, strain rgp1, active compounds read low 0.978 | locus YDR150W, strain NUM1, active compounds read low 1 | locus YDR159W, strain sac3, active compounds read low 1 | locus YDR162C, strain NBP2, active compounds read low 1.01 | locus YDR195W, strain ref2 0.984 | locus YDR297W, strain sur2, active compounds read low 0.992 | locus YDR318W, strain mcm21, active compounds read low 1.03 | locus YDR334W, strain swr1, active compounds read low 1 | locus YDR335W, strain msn5, active compounds read low 1 | locus YDR388W, active compounds read low 1.02 | locus YDR392W, strain spt3, active compounds read low 1.02 | locus YDR502C, strain sam2, active compounds read low 1.01 | locus YEL003W, strain gim4, active compounds read low 0.998 | locus YEL037C, strain rad23, active compounds read low 1 | locus YEL061C, strain CIN8 (second series), active compounds read low 0.98 | locus YEL061C, strain CIN8, active compounds read low 1 | locus YER015W, strain faa2, active compounds read low 0.996 | locus YER016W, strain bim1, active compounds read low 1.01 | locus YER110C, active compounds read low 1.01 | locus YER111C, strain swi4, active compounds read low 0.996 | locus YER155C, strain BEM2 (second series), active compounds read low 0.978 | locus YER155C, strain BEM2, active compounds read low 1 | locus YER167W, strain BCK2, active compounds read low 1.01 | locus YFR010W, strain ubp6, active compounds read low 0.993 | locus YGL078C, strain dbp3, active compounds read low 1.01 | locus YGL086W, strain mad1, active compounds read low 1 | locus YGL167C, strain pmr1, active compounds read low 0.999 | locus YGL173C, strain kem1, active compounds read low 0.992 | locus YGL227W, strain vid30, active compounds read low 1 | locus YGL240W, strain doc1, active compounds read low 0.972 | locus YGL248W, strain PDE1, active compounds read low 1.01 | locus YGL253W, strain hxk2, active compounds read low 1.01 | locus YGR135W, strain pre9, active compounds read low 1.02 | locus YGR252W, strain gcn5, active compounds read low 1.05 | locus YHR013C, strain ard1, active compounds read low 0.978 | locus YHR027C, strain rpn1, active compounds read low 1 | locus YHR030C, strain SLT2, active compounds read low 1 and 0.977 | locus YHR079C, strain IRE1 (second series), active compounds read low 1.02 | locus YHR079C, strain IRE1, active compounds read low 0.964 | locus YHR094C, strain hxt1, active compounds read low 1.01 | locus YHR129C, strain ARP1, active compounds read low 1 | locus YHR142W, strain chs7, active compounds read low 0.989 | locus YHR200W, strain rpn10, active compounds read low 1.01 | locus YIL066C, strain RNR3, active compounds read low 1.01 | locus YIL073C, strain SPO22, active compounds read low 1.03 | locus YIL125W, strain kgd1, active compounds read low 1.01 | locus YIR030C, strain dcg1, active compounds read low 1.02 | locus YJL092W, strain hpr5, active compounds read low 0.995 | locus YJL095W, strain BCK1 (second series), active compounds read low 0.995 | locus YJL095W, strain BCK1, active compounds read low 1.03 and 0.993 | locus YJL115W, strain asf1, active compounds read low 0.994 | locus YJL129C, strain trk1, active compounds read low 0.97 | locus YJL134W, strain LCB3, active compounds read low 1.01 | locus YJL154C, strain vps35, active compounds read low 0.996 | locus YJL164C, strain tpk1, active compounds read low 1.01 | locus YJL166W, strain qcr8, active compounds read low 0.951 | locus YJL168C, strain set2, active compounds read low 1.02 | locus YJL187C, strain SWE1 (second series), active compounds read low 1.01 | locus YJR043C, strain POL32, active compounds read low 1.01 | locus YJR066W, strain TOR1, active compounds read low 0.935
